# The whole screen tested about 5,400 compounds, of which about 190 (3.5%) showed an effect of 50% or more. Many of the other results were omitted from the sample, so strong results are more common in it than they were. Positions of bridges follow the written chain, without caps; N, C: chain ends. Non-standard residues stand in square brackets, D forms with d. Residues, ends and D or L forms follow the SMILES beside them. ξ: configuration not given here. *: point of attachment. Heptanoyl(5-Me) = CCC(C)CCCC(=O)*; ξThr(3R) = C[C@@H](O)C(N)C(=O)O; Dab = NCC[C@H](N)C(=O)O; NHCH2CH2OH = OCCN*; For = O=C*
# Test system: Vero-E6
# Assay: primary screen, phospholipidosis by LipidTOX staining; higher = more effect of the substance
# Details: 10 µM
# Procedure, shortened: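 Drug-induced phospholipidosis detected with HCS LipidTOX Red reagent in Vero-E6 cells. Compounds tested at 10 μM, with amiodarone (10 μM) as positive control and DMSO (0.1 v/v %) as vehicle.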
row,SMILES,result_ITMP [%]
1,CC(CN(C)C)CN1c2ccccc2CCc2ccccc21 (centres unmarked),34.6
2,CCN(CC)CCOC(=O)C(c1ccccc1)c1ccccc1,3.73
3,CCCC(=O)[O-],-6.95
4,CC(C)Cc1ccc(C(C)C(=O)O)cc1 (centres unmarked) [R4A_0001344_001 / SPE_A17655518],-3.6
5,CC[C@]1(O)C[C@@H]2C[N@@](CCc3c([nH]c4ccccc34)[C@@](C(=O)OC)(c3cc4c(cc3OC)N(C)[C@H]3[C@@](O)(C(=O)OC)[C@H](OC(C)=O)[C@]5(CC)C=CCN6CC[C@]43[C@@H]65)C2)C1,8.57
6,Nc1nc(=O)c2c([nH]1)NC[C@H](CNc1ccc(C(=O)N[C@@H](CCC(=O)[O-])C(=O)[O-])cc1)N2C=O,-7.53
7,CC(C)CC(NC(=O)C(C)NC(=O)CNC(=O)C(NC=O)C(C)C)C(=O)NC(C)C(=O)NC(C(=O)NC(C(=O)NC(C(=O)NC(Cc1c[nH]c2ccccc12)C(=O)NC(CC(C)C)C(=O)NC(Cc1c[nH]c2ccccc12)C(=O)NC(CC(C)C)C(=O)NC(Cc1c[nH]c2ccccc12)C(=O)NC(CC(C)C)C(=O)NC(Cc1c[nH]c2ccccc12)C(=O)NCCO)C(C)C)C(C)C)C(C)C (centres unmarked) (For-VGALAVVVWLWLWLW-NHCH2CH2OH; configuration not given here),-8.15
8,CN1CCCC1CCSc1ccc(O)cc1 (centres unmarked),2.34
9,COc1cc2ncnc(Nc3cccc(Cl)c3F)c2cc1OC(=O)N1CCN(C)C[C@H]1C,10.7
10,Nc1c(S(=O)(=O)[O-])cc(Nc2cccc3ccccc23)c2c1C(=O)c1ccccc1C2=O,-11.1
11,O=C(O)c1ccccc1-c1ccc(C(F)(F)F)cc1,-4.47
12,C=C[C@@]1(C)CC(=O)[C@]2(O)[C@@]3(C)[C@@H](O)CCC(C)(C)[C@@H]3C(OC(=O)CCN(C)C)C(OC(C)=O)[C@@]2(C)O1 (some centres unmarked),4.63
13,COc1ccc(CCNCC(O)COc2cccc(C)c2)cc1OC (centres unmarked),34.1
14,Oc1ccc(OCc2ccccc2)cc1,-11.6
15,"C[C@@H]1NC(=O)[C@@H]2CCCN2C(=O)[C@H](CC(N)=O)NC(=O)[C@@H]2CSSC[C@H](N)C(=O)N[C@H]3CSSC[C@H](NC1=O)C(=O)NC([C@@H](C)O)C(=O)NCC(=O)N[C@H](C(=O)N[C@@H](Cc1ccc(O)cc1)C(=O)O)CSSC[C@H](NC(=O)[C@H](Cc1ccc(O)cc1)NC(=O)[C@H](CCC(=O)O)NC3=O)C(=O)N2 (stereo partly drawn) (H-CCEYCCNPAC[ξThr(3R)]GCY-OH; disulfide 1-6, 2-10, 5-13)",-6.32
16,COCCCC/C(=N\OCCN)c1ccc(C(F)(F)F)cc1,48.9
17,Clc1ccc2c(c1)C(N1CCNCC1)=Nc1ccccc1O2,70
18,CCS(=O)(=O)N1CCN(c2ccc(Nc3ncc(C(N)=O)c(NC4CC4)n3)cc2)CC1,1.28

row,SMILES,result_ITMP [%]
1,CC[C@H]1[C@@H](O)C2C3CC[C@H]([C@H](C)CCC(=O)O)[C@@]3(C)CCC2[C@@]2(C)CC[C@@H](O)C[C@@H]12 (some centres unmarked),-3.95
2,Cc1cc(Nc2cc(CN3CCOCC3)c3nc(C)c(Cc4ccc(Cl)cc4F)n3n2)[nH]n1,13
3,Cc1cc(Nc2ncc(Cl)c(Nc3ccccc3S(=O)(=O)C(C)C)n2)c(OC(C)C)cc1C1CCNCC1,50.9
4,OCc1ccc(-c2nn(Cc3ccccc3)c3ccccc23)o1,-1.24
5,CCn1c(=O)[nH]c2ccccc21,-2.45
6,CC1(C)[C@@H]2CC[C@@]1(C)C(=O)C2 [R4A_0000828_001 / SPE_K10034334],-2.3
7,CCCCCCCCCCCCCC(=O)[O-].CCCCCCCCCCCCCC(=O)[O-].NC1CCCCC1N.[Pt+2],0.26
8,N=C(N)SCCc1ccc(OCc2ccc([N+](=O)[O-])cc2)cc1,70
9,C[C@H]1[C@H](C)CC[C@]2(C(=O)O)CC[C@]3(C)C(=CC[C@@H]4[C@@]5(C)CC[C@H](O)C(C)(C)[C@@H]5CC[C@]43C)[C@H]12,-0.84
10,CCC(C)CCCC(=O)N[C@@H](CCN)C(=O)N[C@H](C(=O)N[C@@H](CCN)C(=O)N[C@H]1CCNC(=O)[C@H]([C@@H](C)O)NC(=O)[C@H](CCN)NC(=O)[C@H](CCN)NC(=O)[C@H](CC(C)C)NC(=O)[C@@H](CC(C)C)NC(=O)[C@H](CCN)NC1=O)[C@@H](C)O (stereo partly drawn) [R4A_0005175_001 / SPE_A36456202] ({Heptanoyl(5-Me)}-[Dab]T[Dab][Dab][Dab][dL]L[Dab][Dab]T; lactam 4-C),-0.45
11,O=C([O-])[C@H](O)[C@@H](O)[C@H](O)[C@H](O)C(O)CO (some centres unmarked),-2.51
12,CCCC(CCC)C(=O)NCc1ccc2c(cnn2-c2ccccc2OC)c1,0.82
13,CN(C)CC/C=C1\c2ccccc2Sc2ccc(Cl)cc21,51.1
14,CCOc1nc2cccc(C(=O)O)c2n1Cc1ccc(-c2ccccc2-c2nc(=O)o[nH]2)cc1,-0.57
15,C=C1/C(=C\C=C2/CCC[C@]3(C)[C@@H]([C@H](C)/C=C/C=C/C(O)(CC)CC)CC[C@@H]23)C[C@@H](O)C[C@@H]1O,-2.42
16,Nc1nc(=O)c2c([nH]1)NCC(CNc1ccc(C(=O)N[C@@H](CCC(=O)[O-])C(=O)[O-])cc1)N2C=O (some centres unmarked),-2.25
17,COc1cccc([C@@H](C)NCCCc2ccccc2Cl)c1,70.1

# — publication PMC13083723 (Patterns, 2026)
